Screen size: about 5,500 compounds; about 2,000 (36%) were called active. About 18% were inconclusive and are not listed. Cut-off read from the data, not from the text of the source: active = normalized growth mostly below about 0.91 (no sharp cut-off); inconclusive = no clear call, values can overlap the other calls; inactive = mostly above about 0.92. The list shows a part of the results.
Assay: chemical genetic growth profiling, strain panel (AID 1159580);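 note: tested at 20 µM; growth read once vehicle control cultures reached saturation at 30 °C; 1 = growth at the plate median or of vehicle wells; lower values mean less growth of the strain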
Details: S. cerevisiae deletion strains, growth OD

Measured: normalized growth

CC(=O)O[C@H]1C[C@@]2(C)[C@H](c3ccoc3)OC(=O)[C@H]3O[C@]32[C@@]2(C)C1[C@]1(C)C(C[C@H]2OC(C)=O)C(C)(C)[C@H](OC(C)=O)C[C@@H]1OC(C)=O (stereo partly drawn)
inactive: locus YAL013W, strain DEP1, active compounds read low 0.999 | locus YAL021C, strain ccr4, active compounds read low 1.04 | locus YAL026C, strain drs2, active compounds read low 0.97 | locus YAL030W, strain snc1, active compounds read low 0.997 | locus YBL061C, strain skt5, active compounds read low 0.993 | locus YBR009C, strain hhf1, active compounds read low 1.05 | locus YBR021W, strain FUR4, active compounds read low 1.02 | locus YBR023C, strain chs3, active compounds read low 1 | locus YBR171W, strain sec66, active compounds read low 0.958 | locus YBR229C, strain ROT2, active compounds read low 0.949 | locus YBR231C, strain swc5, active compounds read low 1 | locus YBR279W, strain paf1, active compounds read low 0.998 | locus YCL011C, strain gbp2, active compounds read low 0.998 | locus YCL016C, strain dcc1, active compounds read low 1.05 | locus YCL029C, strain bik1, active compounds read low 0.971 | locus YCL061C, strain MRC1, active compounds read low 1 | locus YCL069W, strain vba3, active compounds read low 0.975 | locus YCR088W, strain abp1, active compounds read low 0.99 | locus YDL005C, strain med2, active compounds read low 0.968 | locus YDL035C, strain GPR1, active compounds read low 0.968 | locus YDL040C, strain nat1, active compounds read low 0.99 | locus YDL074C, strain BRE1, active compounds read low 0.999 | locus YDL101C, strain DUN1, active compounds read low 0.974 | locus YDL134C, strain PPH21, active compounds read low 0.986 | locus YDL185W, strain tfp1, active compounds read low 0.953 | locus YDL192W, strain arf1, active compounds read low 0.992 | locus YDR001C, strain nth1, active compounds read low 0.989 | locus YDR069C, strain doa4, active compounds read low 0.972 | locus YDR101C, strain arx1, active compounds read low 0.946 | locus YDR137W, strain rgp1, active compounds read low 1 | locus YDR159W, strain sac3, active compounds read low 0.918 | locus YDR162C, strain NBP2, active compounds read low 1.01 | locus YDR195W, strain ref2 0.981 | locus YDR297W, strain sur2, active compounds read low 0.982 | locus YDR318W, strain mcm21, active compounds read low 0.973 | locus YDR334W, strain swr1, active compounds read low 0.975 | locus YDR335W, strain msn5, active compounds read low 0.997 | locus YDR388W, active compounds read low 0.983 | locus YDR392W, strain spt3, active compounds read low 1 | locus YDR502C, strain sam2, active compounds read low 0.987 | locus YEL003W, strain gim4, active compounds read low 0.967 | locus YEL037C, strain rad23, active compounds read low 0.989 | locus YEL061C, strain CIN8 (second series), active compounds read low 0.978 | locus YEL061C, strain CIN8, active compounds read low 0.997 | locus YER015W, strain faa2, active compounds read low 0.997 | locus YER016W, strain bim1, active compounds read low 0.98 | locus YER110C, active compounds read low 0.974 | locus YER111C, strain swi4, active compounds read low 0.979 | locus YER155C, strain BEM2 (second series), active compounds read low 1.02 | locus YER155C, strain BEM2, active compounds read low 1.01 | locus YER167W, strain BCK2, active compounds read low 0.981 | locus YFR010W, strain ubp6, active compounds read low 0.955 | locus YGL078C, strain dbp3, active compounds read low 0.972 | locus YGL086W, strain mad1, active compounds read low 0.996 | locus YGL167C, strain pmr1, active compounds read low 0.99 | locus YGL173C, strain kem1, active compounds read low 0.964 | locus YGL227W, strain vid30, active compounds read low 0.983 | locus YGL240W, strain doc1, active compounds read low 0.978 | locus YGL248W, strain PDE1, active compounds read low 0.989 | locus YGR135W, strain pre9, active compounds read low 1 | locus YGR252W, strain gcn5, active compounds read low 0.94 | locus YHR013C, strain ard1, active compounds read low 1.01 | locus YHR027C, strain rpn1, active compounds read low 0.993 | locus YHR030C, strain SLT2, active compounds read low 0.991 | locus YHR079C, strain IRE1 (second series), active compounds read low 0.991 | locus YHR094C, strain hxt1, active compounds read low 0.975 | locus YHR129C, strain ARP1, active compounds read low 0.995 | locus YHR142W, strain chs7, active compounds read low 1 | locus YHR200W, strain rpn10, active compounds read low 0.977 | locus YIL066C, strain RNR3, active compounds read low 0.949 | locus YIL073C, strain SPO22, active compounds read low 0.949 | locus YIL125W, strain kgd1, active compounds read low 0.983 | locus YIR030C, strain dcg1, active compounds read low 0.981 | locus YJL092W, strain hpr5, active compounds read low 0.973 | locus YJL095W, strain BCK1 (second series), active compounds read low 0.977 | locus YJL095W, strain BCK1, active compounds read low 1.02 | locus YJL115W, strain asf1, active compounds read low 0.987 | locus YJL129C, strain trk1, active compounds read low 0.966 | locus YJL134W, strain LCB3, active compounds read low 0.989 | locus YJL154C, strain vps35, active compounds read low 0.996 | locus YJL164C, strain tpk1, active compounds read low 1.02 | locus YJL166W, strain qcr8, active compounds read low 0.976
active: locus YGL253W, strain hxk2, active compounds read low 0.907

Reference: PubChem BioAssay AID1159580 (chemical genetic matrix, 2015)
